Measurements from PubChem BioAssay (NCI).
The panel holds about 79,000 compounds, 15% with a hit somewhere; the sample as a whole holds those more often. The source made the active and inactive calls. Rule as the data show it: active = growth inhibition above about 70%; inactive = the rest.

Experiments:
[1] = NCI Yeast Anticancer Drug Screen. Data for the rad50 strain (AID 155);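 also: 0% = growth of vehicle-only cultures of the same strain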; settings: S. cerevisiae rad50 strain growth inhibition, stronger effect = higher value
Method in brief: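 A DNA repair-deficient yeast mutant serves as the test organism; compound-induced growth inhibition is calculated against vehicle-treated cells.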

[2] = NCI Yeast Anticancer Drug Screen. Data for the mec2-1 strain (AID 157); settings: S. cerevisiae mec2-1 strain, stronger effect = higher value
Method in brief: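 mec2-1 yeast strain, carrying an alteration in DNA damage repair or cell cycle control, was exposed to compounds; growth inhibition was measured relative to vehicle-treated controls.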

[3] = NCI Yeast Anticancer Drug Screen. Data for the sgs1 mgt1 strain (AID 161);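 also: 0% = growth of cultures given vehicle only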; settings: S. cerevisiae sgs1 mgt1 strain, stronger effect = higher value
Method in brief: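 Growth of a repair-deficient yeast mutant was monitored after compound treatment and expressed as inhibition relative to vehicle-treated cultures.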

[4] = NCI Yeast Anticancer Drug Screen. Data for the cln2 rad14 strain (AID 165);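 also: 0% = growth equal to vehicle treated cultures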; settings: S. cerevisiae cln2 rad14 strain, stronger effect = higher value
Method in brief: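 Yeast carrying cln2 and rad14 alterations (cell cycle control and DNA damage repair) were exposed to compounds. Growth inhibition was measured against vehicle-treated controls.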

[5] = NCI Yeast Anticancer Drug Screen. Data for the bub3 strain (AID 167); settings: S. cerevisiae bub3 mutant strain, stronger effect = higher value
Method in brief: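 Inhibition values come from growth of compound-treated mutant yeast normalised to vehicle-treated controls.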

[6] = NCI Yeast Anticancer Drug Screen. Data for the mlh1 rad18 strain (AID 175); settings: S. cerevisiae mlh1 rad18 strain growth inhibition, stronger effect = higher value
Method in brief: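 Growth inhibition of the yeast strain was measured after compound exposure and expressed relative to vehicle-treated controls. The strain carries defined defects in DNA damage repair.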

[7] = at 5.0 µM (retest, dose inferred, filed as 0.5)
[8] = at 50.0 µM (retest, dose inferred, filed as 5.0)

Measured: growth inhibition

CCC(CC)COC(=O)c1cccnc1
active: [1]; [8] 99% | [1]; at 50.0 µM 97.7% | [2]; [8] 99% | [2]; at 50.0 µM 99.1% | [3]; [8] 99% | [3]; at 50.0 µM 98.2% | [4]; [8] 99% | [4]; at 50.0 µM 96.9% | [5]; [8] 98% | [5]; at 50.0 µM 97.8% | [6]; [8] 98% | [6]; at 50.0 µM 97.5%
inactive: [1]; [7] 1% | [2]; [7] -19% | [3]; [7] 0% | [4]; [7] -4% | [5]; [7] -6% | [6]; [7] 0%

COc1cccc(/C=N/N(C)C)c1O
inactive: [1]; [7] 0% | [1]; [8] 29% | [1]; at 50.0 µM 56% | [2]; [7] -6% | [2]; [8] -17% | [2]; at 50.0 µM 9.05% | [3]; [7] -2% | [3]; [8] 21% | [3]; at 50.0 µM -1.75% | [4]; [7] 0% | [4]; [8] -8% | [4]; at 50.0 µM 11.4% | [5]; [7] 12% | [5]; [8] 29% | [5]; at 50.0 µM 1.4% | [6]; [7] 7% | [6]; [8] 28% | [6]; at 50.0 µM 19.6%

CCCCCC(CN(C)C)C(O)/C=C\c1ccccc1 (stereo not given)
active: [1]; at 50.0 µM 74.7% | [3]; at 50.0 µM 72.1%
inactive: [1]; [7] 0% | [1]; [8] -8% | [2]; [7] -1% | [2]; [8] -4% | [2]; at 50.0 µM 48.6% | [3]; [7] -10% | [3]; [8] -22% | [4]; [7] -1% | [4]; [8] -6% | [4]; at 50.0 µM 4.9% | [5]; [7] -2% | [5]; [8] -10% | [5]; at 50.0 µM 1.6% | [6]; [7] 8% | [6]; [8] -9% | [6]; at 50.0 µM 68.5%

COC(=O)C12OCC34C(CC5C(C)C6=CC(=O)OC6=CC5(C)C3C(O)C1O)OC(=O)C(O)C24 (stereo not given)
inactive: [1]; [7] 26% | [2]; [7] 30% | [3]; [7] -18% | [4]; [7] -6% | [5]; [7] -2% | [6]; [7] 33%
active: [1]; [8] 84% | [1]; at 50.0 µM 89.7% | [2]; [8] 82% | [2]; at 50.0 µM 91.4% | [3]; [8] 94% | [3]; at 50.0 µM 91% | [4]; [8] 96% | [4]; at 50.0 µM 88.1% | [5]; [8] 95% | [5]; at 50.0 µM 89.3% | [6]; [8] 93% | [6]; at 50.0 µM 81.3%

CC(C)(Br)C(=O)/C=C/c1ccc(Cl)cc1
active: [1]; [7] 92% | [1]; [8] 100% | [1]; at 50.0 µM 99.5% | [2]; [7] 92% | [2]; [8] 100% | [2]; at 50.0 µM 99.7% | [3]; [7] 94% | [3]; [8] 99% | [3]; at 50.0 µM 99.6% | [4]; [7] 89% | [4]; [8] 100% | [4]; at 50.0 µM 99.7% | [5]; [8] 99% | [5]; at 50.0 µM 99.3% | [6]; [7] 97% | [6]; [8] 100% | [6]; at 50.0 µM 99.4%
inactive: [5]; [7] 38%

CCSC(=S)NC(=O)c1ccccc1
inactive: [1]; [7] -6% | [1]; [8] 27% | [1]; at 50.0 µM 60.2% | [2]; [7] 1% | [2]; [8] 20% | [2]; at 50.0 µM 21.4% | [3]; [7] -2% | [3]; [8] 30% | [4]; [7] -12% | [4]; [8] 28% | [4]; at 50.0 µM 38.1% | [5]; [7] -7% | [5]; [8] 44% | [5]; at 50.0 µM 17.2% | [6]; [7] -3% | [6]; [8] 32% | [6]; at 50.0 µM 36.9%
active: [3]; at 50.0 µM 76.5%

CCCCCCN(CCCCCC)CCCC(O)c1cccc2ccccc12 (stereo not given)
inactive: [1]; [7] -2% | [1]; [8] -5% | [2]; [7] 2% | [2]; [8] 2% | [3]; [7] 0% | [3]; [8] 1% | [4]; [7] 0% | [4]; [8] -3% | [5]; [7] -2% | [5]; [8] 2% | [6]; [7] 1% | [6]; [8] -3%
active: [1]; at 50.0 µM 99.2% | [2]; at 50.0 µM 99.3% | [3]; at 50.0 µM 99.2% | [4]; at 50.0 µM 99.2% | [5]; at 50.0 µM 97% | [6]; at 50.0 µM 99.2%

CC#CC(=O)Nc1ccccc1CC(c1c[nH]c2ccccc12)c1c[nH]c2ccccc12
inactive: [1]; [7] 50% | [1]; [8] 50% | [2]; [7] 31% | [2]; [8] 31% | [2]; at 50.0 µM 55.1% | [3]; [7] 40% | [3]; [8] 40% | [3]; at 50.0 µM 67.5% | [4]; [7] 19% | [4]; [8] 19% | [4]; at 50.0 µM 67.7% | [5]; [7] 32% | [5]; [8] 32% | [5]; at 50.0 µM 60.8% | [6]; [7] 35% | [6]; [8] 35% | [6]; at 50.0 µM 53.8%
active: [1]; at 50.0 µM 75.4%

COc1ccc2sc3c(C)ccc(NCC4CCCN5CCCCC45)c3c(=O)c2c1 (stereo not given)
inactive: [1]; [7] 42% | [2]; [7] 12% | [3]; [7] 32% | [4]; [7] 16% | [5]; [7] 21% | [6]; [7] 27%
active: [1]; [8] 81% | [1]; at 50.0 µM 97.2% | [2]; [8] 88% | [2]; at 50.0 µM 99.6% | [3]; [8] 76% | [3]; at 50.0 µM 99.3% | [4]; [8] 85% | [4]; at 50.0 µM 99.2% | [5]; [8] 92% | [5]; at 50.0 µM 99.5% | [6]; [8] 81% | [6]; at 50.0 µM 99.4%

OC(CCN1CCOCC1)C1c2ccccc2Cc2ccccc21 (stereo not given)
inactive: [1]; [7] 6% | [2]; [7] 6% | [2]; [8] 29% | [2]; at 50.0 µM -1% | [3]; [7] 1% | [3]; at 50.0 µM 60% | [4]; [7] 1% | [4]; [8] 30% | [4]; at 50.0 µM -28.3% | [5]; [7] 0% | [5]; at 50.0 µM 46.6% | [6]; [7] 9% | [6]; at 50.0 µM 23.4%
active: [1]; [8] 74% | [1]; at 50.0 µM 77.2% | [3]; [8] 91% | [5]; [8] 76% | [6]; [8] 81%
